Screen size: about 39,000 compounds; about 1,500 (3.8%) were called active. Only a selection was taken, and actives are over-represented in it overall.

This test relates to HSkMC (human skeletal muscle cells). In words: cytotoxicity call (relative viability < 0.9). The conditions noted are these: 10 µM.
Turning to `C[C@@H]1CN([C@@H](C)CO)C(=O)c2cc(NC(=O)Nc3cccc4ccccc34)ccc2O[C@@H](C)CCCCO[C@H]1CN(C)C(=O)Nc1cccc2ccccc12`, the cytotoxicity call is “inactive”. For `CO[C@@H]1CN(C)C(=O)c2cc(NS(=O)(=O)c3ccccc3)ccc2OC[C@@H](C)N(C(=O)NC(C)C)C[C@H]1C` the value was “inactive”; for `C[C@H](CO)N1C[C@H](C)[C@@H](CN(C)C(=O)Nc2ccc(F)cc2)Oc2c(NC(=O)Nc3cccc4ccccc34)cccc2C1=O`, “inactive”. In the case of `COc1ccc(S(=O)(=O)Nc2ccc3c(c2)C(=O)N([C@@H](C)CO)C[C@H](C)[C@H](CN(C)Cc2ccc(-c4ccccc4)cc2)O3)cc1` it was “inactive”. For `O=C(C[C@@H]1CC[C@@H]2NC[C@H](O)COC[C@H]2O1)NCCN1CCCCC1` the value was “inactive”; for `C[C@@H]1CN([C@@H](C)CO)C(=O)c2cc(NS(=O)(=O)c3ccc(Cl)cc3)ccc2O[C@@H](C)CCCCO[C@H]1CN(C)C(=O)C1CCCCC1`, “inactive”. Take `C=CCNC(=O)[C@H]1[C@@H]2C(=O)O[C@@H](c3ccccc3)[C@@H](c3ccccc3)N2[C@@H](c2ccc(O)cc2)[C@]12C(=O)Nc1ccc(C#CC3=CCCCC3)cc12`: the cytotoxicity call was “inactive”. In the case of `COC1=CC(=O)C(O)=CC1=CC=Cc1ccccc1` it was “active”; in that of `Cc1ccc(S(=O)(=O)Nc2ccc3c(c2)C(=O)N([C@H](C)CO)C[C@H](C)[C@H](CN(C)Cc2ccc(Oc4ccccc4)cc2)O3)cc1`, “inactive”.

With `Cc1ccc(S(=O)(=O)Nc2ccc3c(c2)C(=O)N([C@@H](C)CO)C[C@@H](C)[C@@H](CN(C)C(=O)Nc2cccc4ccccc24)OCCCC[C@H](C)O3)cc1`, the cytotoxicity call is “inactive”. In the case of `COc1ccc(NC(=O)Nc2ccc3c(c2)C(=O)N([C@H](C)CO)C[C@@H](C)[C@@H](CN(C)Cc2ccc(Cl)c(Cl)c2)O3)cc1`, the cytotoxicity call is “inactive”.

`COC(CN(C)C(=O)c1cn(C)c2ccc(S(=O)(=O)N3CCOCC3)cc2c1=O)OC`: the cytotoxicity call was “inactive”. Turning to `C[C@H](CO)N1C[C@H](C)[C@@H](CN(C)C(=O)Nc2ccc(C(F)(F)F)cc2)Oc2c(NS(=O)(=O)c3ccc(Cl)cc3)cccc2C1=O`, the cytotoxicity call was “inactive”. In the case of `Cc1ccc(-c2csc(-c3ccc(C(F)(F)F)cc3)n2)cc1` it was “inactive”; in that of `C[C@@H]1CC[C@@]2(OC1)O[C@H]1C[C@H]3[C@H]4CC=C5C[C@@H](O[C@@H]6O[C@H](CO)[C@@H](O[C@@H]7O[C@@H](C)[C@H](O)[C@@H](O)[C@H]7O[C@@H]7O[C@@H](C)[C@H](O)[C@@H](O)[C@H]7O)[C@H](O)[C@H]6O)CC[C@]5(C)[C@@H]4CC[C@]3(C)[C@H]1[C@@H]2C`, “active”. `Cn1cnc(CCNC(=O)C[C@H]2CC[C@@H]3[C@H](COC[C@H](O)CN3C(=O)Nc3ccc(C(F)(F)F)cc3)O2)c1`: the cytotoxicity call is “inactive”. For `C[C@H](CO)N1C[C@H](C)[C@@H](CN(C)S(=O)(=O)c2ccc(F)cc2)Oc2ccc(NC(=O)Nc3cccc4ccccc34)cc2C1=O` the value was “inactive”. For `Cc1ncc(CO)c(/C=N/O)c1O` the value was “inactive”. In the case of `CC(=O)OC1C(=O)C2(C)C(O)CC3OCC3(OC(C)=O)C2C(OC(=O)c2ccccc2)C2(O)CC(OC(=O)C(O)C(NC(=O)c3ccccc3)c3ccccc3)C(C)=C1C2(C)C` (configuration not stated) it was “inactive”; in that of `C[C@H](CO)N1C[C@H](C)[C@@H](CN(C)Cc2ccc(Cl)c(Cl)c2)Oc2c(NC(=O)Nc3ccc4c(c3)OCO4)cccc2C1=O`, “active”.

As to `CN(C)C(=O)c1ccc(-c2cccc(-c3nc(C(=O)NCc4ccccc4)cc4c3[C@@H](CCO)N([S@@](=O)C(C)(C)C)C4)c2)cc1`, the cytotoxicity call was “active”.

In the case of `COc1ccc(NC(=O)Nc2ccc3c(c2)C(=O)N([C@@H](C)CO)C[C@@H](C)[C@@H](CN(C)CC2CCCCC2)OCCCC[C@@H](C)O3)cc1`, the cytotoxicity call was “inactive”.

Take `C[C@@H]1CN([C@@H](C)CO)S(=O)(=O)c2ccc(C#Cc3ccccc3F)cc2O[C@@H]1CN(C)C(=O)c1ccc2c(c1)OCO2`: the cytotoxicity call was “inactive”. In the case of `O=C1O[C@@H](c2ccccc2)[C@@H](c2ccccc2)N2[C@@H](c3ccc(O)cc3)[C@]3(C(=O)Nc4ccccc43)[C@@H](C(=O)N3CCCCCCC3)[C@H]12`, the cytotoxicity call was “inactive”. Take `Cc1cc(C(=O)Nc2cccc3c2O[C@@H](CN(C)S(=O)(=O)c2cn(C)cn2)[C@H](C)CN([C@H](C)CO)C3=O)n(C)n1`: the cytotoxicity call was “inactive”. Regarding `COc1cccc(S(=O)(=O)N(C)C[C@@H]2Oc3ncc(-c4cccc(F)c4)cc3C(=O)N([C@H](C)CO)C[C@@H]2C)c1`, the cytotoxicity call was “inactive”. Take `C[C@@H]1CN([C@H](C)CO)C(=O)c2cccc(NC(=O)c3nc4ccccc4s3)c2O[C@H]1CN(C)Cc1ccc(C(F)(F)F)cc1`: the cytotoxicity call is “active”. For `C[C@@H]1CN([C@H](C)CO)C(=O)Cc2cc(NC(=O)Nc3ccc(F)cc3)ccc2O[C@H]1CN(C)Cc1ccc(C(F)(F)F)cc1` the value was “active”; for `O=C(O[C@H]1[C@H](O)[C@@H](CO)O[C@H](c2c(O)cc(O)c(C(=O)c3ccc(O)cc3)c2O)[C@H]1OC(=O)c1cc(O)c(O)c(O)c1)c1cc(O)c(O)c(O)c1`, “inactive”; for `COc1ccc(NC(=O)Nc2ccc3c(c2)C(=O)N([C@H](C)CO)C[C@@H](C)[C@@H](CN(C)C(=O)Nc2cccc4ccccc24)O3)cc1`, “active”. `C[C@@H]1CN([C@H](C)CO)C(=O)c2cc(NC(=O)Nc3ccccc3)ccc2O[C@H]1CN(C)Cc1ccc(-c2ccccc2)cc1`: the cytotoxicity call was “inactive”. In the case of `C[C@@H]1CCCCO[C@H](CN(C)S(=O)(=O)c2cn(C)cn2)[C@H](C)CN([C@@H](C)CO)C(=O)c2cc(NC(=O)Nc3ccc(C(F)(F)F)cc3)ccc2O1` it was “inactive”. For `C[C@@H]1CN([C@@H](C)CO)C(=O)c2cccc(NS(C)(=O)=O)c2O[C@H]1CN(C)C(=O)Nc1ccc(C(F)(F)F)cc1` the value was “inactive”; for `C[C@H](CO)N1C[C@H](C)[C@@H](CN(C)C(=O)Nc2ccc3c(c2)OCO3)Oc2ccc(NC(=O)c3ccncc3)cc2CC1=O`, “inactive”. For `C[C@H]1CN([C@@H](C)CO)C(=O)Cc2cc(NC(=O)C3CCCCC3)ccc2O[C@H]1CN(C)Cc1ccc(Cl)c(Cl)c1` the value was “inactive”; for `C[C@H](CO)N1C[C@H](C)[C@H](CN(C)Cc2ccc(C(F)(F)F)cc2)Oc2ccc(NC(=O)Nc3ccc(F)cc3)cc2C1=O`, “inactive”; for `O=C(CN1CCOCC1)NCC[C@@H]1CC[C@@H](NC(=O)c2ccccc2F)[C@H](CO)O1`, “inactive”.

For `C/C=C1\[C@@H](O[C@H]2O[C@@H](CO)[C@@H](O)[C@@H](O)[C@@H]2O)OC=C(C(=O)OC)[C@H]1CC(=O)OC[C@H]1[C@H](C)[C@H](OC(=O)C[C@@H]2C(C(=O)OC)=CO[C@H](O[C@H]3O[C@@H](CO)[C@@H](O)[C@@H](O)[C@@H]3O)/C2=C\C)C[C@@H]1[C@H](CO)COC(=O)C[C@@H]1C(C(=O)OC)=CO[C@@H](O[C@H]2O[C@@H](CO)[C@@H](O)[C@@H](O)[C@@H]2O)/C1=C\C`, the cytotoxicity call was “inactive”.

Take `C[C@@H]1CCCCO[C@@H](CN(C)C(=O)Nc2ccc3c(c2)OCO3)[C@H](C)CN([C@H](C)CO)C(=O)c2cc(NC(=O)Cc3ccccc3)ccc2O1`: the cytotoxicity call is “inactive”. On to `Cc1cc(C(=O)Nc2cccc3c2O[C@@H](CN(C)Cc2ccc(Oc4ccccc4)cc2)[C@H](C)CN([C@H](C)CO)C3=O)n(C)n1`, for which the cytotoxicity call was “inactive”. For `CC(=O)N(C)C1(c2ccccc2)CCN(CCC[C@]2(c3ccc(Cl)c(Cl)c3)CCCN(C(=O)c3ccccc3)C2)CC1` the value was “active”; for `COc1ccc(CN(C)C[C@H]2Oc3ccc(NC(=O)Nc4ccc(C(F)(F)F)cc4)cc3CC(=O)N([C@@H](C)CO)C[C@H]2C)cc1`, “active”. For `Nc1ccn([C@H]2O[C@@H](CO)[C@@H](O)[C@@H]2O)c(=O)n1` the value was “inactive”; for `COc1ccc(S(=O)(=O)Nc2ccc3c(c2)OC[C@@H](C)N(C)C[C@@H](C)[C@H](OC)CN(C)C3=O)cc1`, “inactive”. With `C[C@H]1CN([C@@H](C)CO)C(=O)Cc2cc(NC(=O)Nc3ccccc3)ccc2O[C@@H]1CN(C)Cc1ccc(C(F)(F)F)cc1`, the cytotoxicity call was “active”. For `COC(=O)[C@H](Cc1ccccc1)N1CC2=CCCC=C[C@H]2[C@@H]1[C@@H](O)CCn1cc(CCC(=O)NO)nn1` the value was “inactive”; for `C[C@H]1CN([C@@H](C)CO)C(=O)Cc2cc(NS(=O)(=O)c3cccs3)ccc2O[C@@H]1CN(C)S(=O)(=O)c1cccs1`, “inactive”. For `C=CCn1c(=O)c2cnc(Nc3ccc(N4CCN(C)CC4)cc3)nc2n1-c1cccc(C(C)(C)O)n1` the value was “inactive”; for `C[C@H](CO)N1C[C@H](C)[C@H](CN(C)C(=O)C2CCCCC2)OCCCC[C@H](C)Oc2ccc(NC(=O)Nc3ccc4c(c3)OCO4)cc2C1=O`, “inactive”; for `C[C@@H]1CN([C@@H](C)CO)C(=O)c2cccc(NC(=O)c3cnccn3)c2O[C@@H]1CN(C)S(=O)(=O)c1ccccc1`, “inactive”. In the case of `C[C@@H]1CCCCO[C@@H](CN(C)Cc2ccc(C(F)(F)F)cc2)[C@H](C)CN([C@@H](C)CO)C(=O)c2cc(N(C)C)ccc2O1` it was “inactive”; in that of `C[C@H]1CN([C@@H](C)CO)C(=O)c2cc(NC(=O)Nc3ccccc3)ccc2O[C@H]1CN(C)Cc1ccc(-c2ccccc2)cc1`, “inactive”.

Take `CC(C)Cc1ccc([C@@H](C)C(=O)Nc2ccc(Cl)cc2)cc1`: the cytotoxicity call is “inactive”. For the compound `C[C@H](CO)N1C[C@H](C)[C@@H](CN(C)C(=O)Nc2ccc(C(F)(F)F)cc2)Oc2ncc(-c3ccc(C#N)cc3)cc2C1=O`, the cytotoxicity call is “inactive”. In the case of `C[C@@H]1CN([C@@H](C)CO)C(=O)c2cc(NC(=O)Cc3cn(C)c4ccccc34)ccc2O[C@H]1CN(C)Cc1ccc(Cl)c(Cl)c1` it was “inactive”; in that of `COc1ccc(S(=O)(=O)Nc2ccc3c(c2)C(=O)N([C@@H](C)CO)C[C@H](C)[C@@H](CN(C)C(=O)Nc2ccc(C(F)(F)F)cc2)OCCCC[C@@H](C)O3)cc1`, “inactive”. For `CC(C)NC(=O)Nc1ccc2c(c1)C(=O)N([C@H](C)CO)C[C@H](C)[C@H](CN(C)C(=O)Nc1cccc3ccccc13)OCCCC[C@H](C)O2` the value was “inactive”; for `COc1ccc([C@@H]2CC=CC[C@H](C)Oc3ccccc3C(=O)N(C)[C@@H](Cc3ccccc3)C(=O)N2)c(OC)c1`, “active”; for `C[C@@H]1CN([C@H](C)CO)C(=O)c2cc(NS(=O)(=O)c3cccs3)ccc2O[C@@H]1CN(C)Cc1ccc(Cl)c(Cl)c1`, “inactive”. For `C[C@H]1CN([C@@H](C)CO)S(=O)(=O)c2ccc(C#CC3CC3)cc2O[C@@H]1CN(C)Cc1ccc(F)cc1` the value was “active”; for `COc1ccc2c3c(n(c2c1)C)[C@@H](CO)N(C[C@]13CCN(CC1)C(=O)c1ccccc1)C(=O)Nc1ccccc1F`, “inactive”; for `O=C1O[C@H](c2ccccc2)[C@H](c2ccccc2)N2[C@H]1[C@@H](C(=O)N1CCCCCCC1)[C@]1(C(=O)Nc3ccccc31)[C@H]2c1ccc(O)cc1`, “active”. For `C[C@@H]1CCCCO[C@H](CN(C)C(=O)c2ccncc2)[C@@H](C)CN([C@H](C)CO)C(=O)c2cc(NC(=O)CCCCCC(=O)Nc3ccccc3N)ccc2O1`, the cytotoxicity call is “inactive”. For `C[C@H]1CN([C@@H](C)CO)C(=O)Cc2cc(NC(=O)Nc3ccc(F)cc3)ccc2O[C@H]1CN(C)Cc1ccc(C(=O)Nc2ccccc2N)cc1` the value was “active”. For the compound `CC(C)NC(=O)Nc1cccc2c1O[C@@H](CN(C)Cc1ccc3c(c1)OCO3)[C@@H](C)CN([C@H](C)CO)C2=O`, the cytotoxicity call was “inactive”.

For the compound `CC(C)NC(=O)Nc1ccc2c(c1)CC(=O)N([C@H](C)CO)C[C@@H](C)[C@H](CN(C)S(=O)(=O)c1ccc(Cl)cc1)O2`, the cytotoxicity call was “inactive”. For `CC(=O)CNC(=O)Cc1ccccc1` the value was “inactive”.

For the origin of these results see the antibiotic and cytotoxicity screens of Wong et al. (2023).
